# The entries come from a sample that favours hits as a whole.
# Pf Dd2 growth: inhibitors of Plasmodium falciparum Dd2 growth | Potency, µM (highest dose often 28.9 µM), for inactives: at the top dose activity, negative = inhibition, actives largely listed as inhibitors | AID 1347417 | P. falciparum Dd2 growth, SYBR Green, 72 h | actives 4.3% (n = 120,000); active = well fitted inhibition curve with a large enough effect;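 note: plate controls were DMSO vehicle for no effect and reference drug for full effect; nearly all actives have a fitted effect of over 65% in size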
#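 Readout: SYBR Green fluorescence, 485 nm excitation, 535 nm emission, after ~16 h lysis at 37C. Before that, Dd2-infected red cells (2.5% hematocrit) grew 72 h with compound, 29 uM top final concentration.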
# An asterisk follows results filed as active; i = inactive; [ ] = another dose, or the depositor's remark. Potency is the fitted concentration of half-maximal effect.
SMILES,Pf Dd2 growth
COc1cc(CNc2ccc3[nH]c(=O)[nH]c3c2)cc(Br)c1OCc1ccc(F)cc1,12.6µM*
Cc1ccc(C(=O)N2CCCC(N)CC2)cc1N1CCNC1=O (configuration not stated),-11.5%
COc1ccc(Cl)cc1NC(=O)Cn1c(=O)n(CCCC(=O)NCCc2ccc(OC)c(OC)c2)c(=O)c2ccccc21,11.2µM*
c1cnc2nc(C3CCNC3)[nH]c2c1 (configuration not stated),23.7%[44.1 µM]
O=C(N[C@@H]1CCN(Cc2ccc3nsnc3c2)C[C@H]1O)c1cnccn1,7.4%
COc1cccc(-c2nc3c(c(SCc4ccccc4Cl)n2)Cc2c(CO)cnc(C)c2O3)c1,1.9%
CCN1C(=O)CCN(C(=O)c2ccc(OC)nc2OC)CC12CCOCC2,7.3%
COc1ccc(CC(=O)N2CC[C@H]3COC(=O)N3c3cc(F)ccc3C2)cc1,-13.4%[44.1 µM]
O=C1Nc2ccc(-c3ccc4c(c3)OCO4)cc2C(=O)N2CCN(C(=O)C3CCCC3)C[C@@H]12,i
COc1cc(C2c3c(-c4ccccc4O)n[nH]c3C(=O)N2Cc2ccco2)ccc1OCC(C)C (configuration not stated),2.24µM*
COc1ccc(-c2onc(C)c2C)cc1S(=O)(=O)NCc1ccc(Br)cc1,23.9%
O=C(NCc1cccnc1)C1CCC(=O)N1C1CCN(C(=O)c2ccccc2F)CC1 (configuration not stated),-5.7%
COc1ccc(-c2nc3cnccn3c2NCCC(=O)N2CCCCCC2)cc1,i
COC(=O)c1ccccc1NC(=O)c1cc2c(s1)-c1ccccc1OC2,18.8%
CCOc1ccc(Cl)cc1CN(C)C(=O)c1cccc(-n2cnnc2)c1,-14.3%
O=C(NC1CCCCC1)[C@@H]1C[C@@H](O)CN1C1CCN(C(=O)c2n[nH]c(=O)c3ccccc23)CC1,-22.4%
CCN(CC)C(=O)c1csc(N2CCN(c3cccc(Cl)c3)CC2)n1,i
COCCCNC(=O)c1ccc2c(c1)C(O)CCCCCN2C (configuration not stated),i
Cc1ccc(C)c(N2CCN(CCCNC(=O)c3cnn(-c4ccc(F)cc4)c3C3CCN(C(=O)OC(C)(C)C)CC3)CC2)c1,1.26µM*
O=c1ccc2cc(S(=O)(=O)N3CCC4(CCCNC4)C3)ccc2o1 (configuration not stated),-13.4%
CO[C@H]1C(=O)N(C(C)C)[C@H]1C1CCN(Cc2cccc(C#N)c2)CC1,10µM*
COCC(=O)N[C@H]1C[C@@H](CO)N(Cc2cccs2)C1,30.7%
CCC(C(=O)Nc1ccc(C(C)=O)cc1)n1cnc2nc3c(cc2c1=O)CCCC3 (configuration not stated),10µM*
Cc1cc(C(F)(F)F)nn1CC(=O)NC1CCc2nnc(C3CC3)n2CC1 (configuration not stated),-18.1%
O=C(CCC[C@@H]1[C@H]2CCCN3CCC[C@@H](CN1C(=O)C1CCCC1)[C@@H]23)N1CCOCC1,-8.5%
SMILES,Pf Dd2 growth
CCOc1ccc2c(c1)c(=O)c(C(=O)c1ccc3c(c1)OCO3)cn2Cc1ccc(F)cc1,-26.4%
C[C@@H]1CN(C(=O)c2coc(COc3cccc(F)c3)n2)C[C@H](C)O1,-4.3%
Cc1ccc(C)c(NC(=O)C2CCCN(c3ncnc4onc(C)c34)C2)c1 (configuration not stated),-24.6%
CCC(C)NC(=O)CSc1nc2n[nH]c(C)c2c(=N)n1-c1ccc(C)c(Cl)c1 (configuration not stated),-5.9%
COc1cc(C(=O)NC2CCCc3c2[nH]c2c(Cl)cccc32)cc(OC)c1OC (configuration not stated),1µM*
Cc1ccc(Nc2c(-c3ccc(C)cc3)nc3c(C)cccn23)cc1,-28.7%
CN(C)C[C@H]1O[C@@H]2C[C@@H](CC(=O)NCc3cnn(C)c3)O[C@@H]2[C@@H]1O,26.8%[44.1 µM]
CCCC(=O)N1Cc2ccccc2CC2(CCN(Cc3cccnc3)C2)C1 (configuration not stated),11.2µM*
COc1ccc(C(=O)N2CCN(C(=O)c3nnn4c3COC(c3ccc(F)cc3)C4)CC2)cc1F (configuration not stated),i
O=C(Cc1cccc(F)c1)N1CCn2c(nnc2[C@@H]2C[C@@H](O)CN2Cc2ccccc2)C1,-8.0%
COCCNc1ccc(-c2noc([C@@H]3CCCN3C3CCC3)n2)cn1,i
COc1ccccc1C(=O)N1CCC2(CN[S+](=O)([O-])c3cccnc3O2)C1 (configuration not stated),47.6%
COc1ccc(C(=O)N[C@@H]2C=C[C@@H](c3c(C)nn(-c4ccc(C)c(Cl)c4)c3C)C2)cc1,4.47µM*
COc1ccc(-n2ncc(C(=O)N3CCN(c4cc(C)ccc4C)CC3)c2C2CCN(C(=O)OC(C)(C)C)CC2)cc1,24.8%
Cc1cc(NC(=O)CCS(=O)(=O)c2cc3c4c(c2)CCN4C(=O)CC3)ccc1Br,15.0%
CCCNC(=O)c1cc2sc(C)c(CN3CCCCC3)c2[nH]1,-23.9%
COc1ccc(C(=O)N2CCN(C(=O)COc3ccc(C)cc3)CC2)cc1OC,23.9%
COc1cccc(CN2C(=O)OC3(CCN(C(=O)C4CCOCC4)CC3)C2(C)c2cccnc2)c1 (configuration not stated),i
N#CCCN1CCN(C(=O)CCc2cc3ccccc3[nH]c2=O)CC1,-24.0%
CC(=O)N1CCN(c2nc3c(s2)CC(C(=O)Nc2cccc(C(C)(C)C)c2)CC3)CC1 (configuration not stated),-13.4%
CCn1cc(C(=O)N2CCN(c3ccc(F)cc3)CC2)c(=O)c2cc(S(=O)(=O)N(C)C3CCCCC3)ccc21,-7.8%

# Screens deposited in PubChem BioAssay by National Center for Advancing Translational Sciences (NCATS).
